Reference: publication PMC5540273 (PLoS ONE, 2017)

How the values were obtained:
Details in all cases: concentration: 1 μM,replicates: in singlicate; n = 1
[1] = tested on: BMX
[2] = tested on: BRAF
[3] = tested on: T1, BRK
T1 construct: gene PTK6

[4] = tested on: BRSK1
[5] = tested on: BRSK2
[6] = tested on: BTK
[7] = tested on: BUB1
[8] = tested on: CAMK1B
[9] = tested on: CAMK1D
[10] = tested on: CAMK1G
[11] = tested on: CAMK1
[12] = tested on: CAMK2A
[13] = tested on: CAMK2B
[14] = tested on: CAMK2D
[15] = tested on: CAMK2G
[16] = tested on: CAMK4
[17] = tested on: CAMKK1
[18] = tested on: CAMKK2
[19] = tested on: CASK
[20] = tested on: T2, CDC2L1
T2 construct: gene CDK11B
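Note: KINOMEscan kinase panel screen.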

| Structure (SMILES) | %Inh [1] [%] | %Inh [2] [%] | %Inh [3] [%] | %Inh [4] [%] | %Inh [5] [%] | %Inh [6] [%] | %Inh [7] [%] | %Inh [8] [%] | %Inh [9] [%] | %Inh [10] [%] | %Inh [11] [%] | %Inh [12] [%] | %Inh [13] [%] | %Inh [14] [%] | %Inh [15] [%] | %Inh [16] [%] | %Inh [17] [%] | %Inh [18] [%] | %Inh [19] [%] | %Inh [20] [%] |
| --- | --- | --- | --- | --- | --- | --- | --- | --- | --- | --- | --- | --- | --- | --- | --- | --- | --- | --- | --- | --- |
| CN(c1ccc2c(c1)nc(NCc1ccc(F)cc1)n2C)c1ccnc(Nc2ccc(CS(C)(=O)=O)cc2)n1.Cl [GW813244] | 16 | 96.8 | 88 | 0 | 0 | 0 | 50 | 0 | 0 | 22 | 0 | 0 | 0 | 0 | 1 | 0 | 0 | 6 | 15 | 94.5 |
| Nc1nccc(-c2ccc3c(N)n[nH]c3c2)n1 [GSK1034945] | 0 | 0 | 4 | 41 | 15 | 0 | 73 | 10 | 7 | 0 | 11 | 0 | 5 | 0 | 0 | 0 | 1 | 8 | 6 | 0 |
| Cl.Nc1n[nH]c2cc(-c3ccccn3)ccc12 [GSK2189892] | 12 | 0 | 32 | 0 | 0 | 0 | 0 | 0 | 25 | 0 | 23 | 0 | 0 | 2 | 24 | 0 | 0 | 9 | 0 | 1 |
| Cc1ccn2nc(-c3ccc(F)cc3)c(-c3ccncc3)c2c1.Cl [GW457859] | 8 | 49 | 0 | 0 | 0 | 22 | 87 | 30 | 1 | 0 | 16 | 0 | 0 | 0 | 15 | 0 | 0 | 9 | 6 | 0 |
| CC(=O)c1c(-c2ccncc2)[nH]c(-c2ccncc2)c1C [GW493036] | 0 | 19 | 3 | 0 | 0 | 7 | 84 | 0 | 20 | 0 | 26 | 0 | 0 | 0 | 0 | 0 | 0 | 0 | 25 | 0 |
| CS(=O)(=O)c1cccc(CNc2nc(Nc3ccc4c(c3)[C@@H]3C[C@@H]4CNC3=O)ncc2C(F)(F)F)c1 | 4 | 0 | 0 | 0 | 0 | 0 | 0 | 19 | 0 | 0 | 1 | 0 | 0 | 0 | 0 | 0 | 41 | 15 | 0 | 0 |
| CS(=O)c1ccc(-c2coc3ccc(-c4n[nH]c(=O)o4)cc23)cc1 (stereo not shown) | 0 | 12 | 0 | 0 | 2 | 20 | 14 | 14 | 0 | 12 | 0 | 5 | 16 | 6 | 3 | 0 | 7 | 12 | 26 | 0 |
| CCCC(=O)Nc1n[nH]c2ncccc12 [SB-601436] | 28 | 7 | 0 | 0 | 0 | 0 | 0 | 0 | 3 | 0 | 0 | 13 | 0 | 0 | 0 | 0 | 0 | 0 | 0 | 0 |
| CC(C(=O)NC1CCN(c2ccnc(Nc3ccc(F)cc3)n2)C1)c1ccc(Cl)cc1 (stereo not shown) [GSK1379713] | 0 | 0 | 0 | 5 | 0 | 0 | 18 | 37 | 8 | 13 | 8 | 0 | 0 | 2 | 26 | 0 | 0 | 5 | 0 | 0 |
| O=C(NCC1CC1)c1ccc(-c2cc(C(=O)NC3CC3)ccc2F)cc1 [GW810445] | 0 | 0 | 0 | 0 | 0 | 0 | 22 | 21 | 0 | 0 | 0 | 0 | 0 | 0 | 0 | 0 | 0 | 0 | 41 | 0 |
| Cn1ccc2ncnc(Oc3ccc(NC(=O)Nc4cc(C(C)(C)C)on4)c(Cl)c3)c21 | 33 | 76 | 10 | 8 | 0 | 0 | 5 | 0 | 14 | 12 | 17 | 100 | 100 | 4 | 14 | 0 | 6 | 22 | 0 | 0 |
